Experiments:
Assay in all cases: protein-binding microarray (PBM); PBM: ~300 nM protein, 6 mM HEPES pH 7.8, 80 mM KCl, 0.5 mM EDTA, 0.5 mM EGTA, 6% glycerol, 35 ng/ul poly-dIdC, 1% milk, 1 h, room temperature; Ap Aiptasia and Nv Nematostella (sea anemones) / Co Capsaspora / Aq Amphimedon (sponge) / Dm Drosophila / Hu human; RHD is the Rel homology domain; high values mean tight binding
Conditions in all cases: dsDNA, one strand shown
[1] = molecular target: T1, GST-Ap-NF-kB RHD (Exaiptasia pallida (Aiptasia), UniProt A0A913YAJ5 2-422)
T1 sequence: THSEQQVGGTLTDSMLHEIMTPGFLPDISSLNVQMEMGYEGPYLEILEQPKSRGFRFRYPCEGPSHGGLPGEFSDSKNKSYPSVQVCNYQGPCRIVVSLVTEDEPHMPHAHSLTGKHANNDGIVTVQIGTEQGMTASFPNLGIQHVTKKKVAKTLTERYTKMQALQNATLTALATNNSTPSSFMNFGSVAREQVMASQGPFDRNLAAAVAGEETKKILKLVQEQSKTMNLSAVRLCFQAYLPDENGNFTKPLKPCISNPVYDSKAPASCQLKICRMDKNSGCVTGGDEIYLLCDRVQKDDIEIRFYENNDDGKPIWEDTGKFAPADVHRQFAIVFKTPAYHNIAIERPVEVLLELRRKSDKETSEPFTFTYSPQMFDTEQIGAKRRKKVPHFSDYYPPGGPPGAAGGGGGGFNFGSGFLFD

[2] = molecular target: T2, GST-Nv-NF-kB (Cys allele) (Nematostella vectensis, UniProt E5G601 2-411)
T2 sequence: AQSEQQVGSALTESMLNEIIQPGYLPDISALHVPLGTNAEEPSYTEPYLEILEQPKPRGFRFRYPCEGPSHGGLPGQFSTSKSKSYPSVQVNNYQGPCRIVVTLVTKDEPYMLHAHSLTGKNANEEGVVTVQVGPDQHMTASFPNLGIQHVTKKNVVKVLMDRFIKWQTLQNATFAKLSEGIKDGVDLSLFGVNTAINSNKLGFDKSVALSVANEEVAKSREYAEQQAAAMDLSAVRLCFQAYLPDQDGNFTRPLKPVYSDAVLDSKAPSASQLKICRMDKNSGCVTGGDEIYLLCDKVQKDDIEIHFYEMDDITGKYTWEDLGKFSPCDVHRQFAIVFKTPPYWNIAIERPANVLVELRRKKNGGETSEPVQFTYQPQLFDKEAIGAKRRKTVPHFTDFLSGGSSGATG

[3] = molecular target: T3, GST-Co-NF-kB (Capsaspora owczarzaki, UniProt F1ARL5 200-546)
T3 sequence: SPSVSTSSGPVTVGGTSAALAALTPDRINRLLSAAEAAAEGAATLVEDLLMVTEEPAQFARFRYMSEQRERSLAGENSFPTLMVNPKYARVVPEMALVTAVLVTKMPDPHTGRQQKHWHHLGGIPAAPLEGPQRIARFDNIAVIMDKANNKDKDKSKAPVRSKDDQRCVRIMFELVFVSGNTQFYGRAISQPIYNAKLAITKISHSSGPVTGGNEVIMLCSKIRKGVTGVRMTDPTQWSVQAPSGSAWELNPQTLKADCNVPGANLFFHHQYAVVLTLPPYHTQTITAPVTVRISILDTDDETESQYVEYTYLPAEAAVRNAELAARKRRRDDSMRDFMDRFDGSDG

[4] = molecular target: T4, GST-Dm-Relish (Drosophila melanogaster, UniProt Q94527 99-473)
T4 sequence: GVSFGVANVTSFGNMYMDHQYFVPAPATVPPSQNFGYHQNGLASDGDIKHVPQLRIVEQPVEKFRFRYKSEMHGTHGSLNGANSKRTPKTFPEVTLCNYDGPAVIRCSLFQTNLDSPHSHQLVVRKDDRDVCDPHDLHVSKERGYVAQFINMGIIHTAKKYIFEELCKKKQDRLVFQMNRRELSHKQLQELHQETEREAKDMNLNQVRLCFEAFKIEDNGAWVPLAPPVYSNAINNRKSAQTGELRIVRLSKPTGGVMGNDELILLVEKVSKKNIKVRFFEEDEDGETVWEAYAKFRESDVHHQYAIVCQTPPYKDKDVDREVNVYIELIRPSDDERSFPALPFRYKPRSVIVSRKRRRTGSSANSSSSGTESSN

[5] = molecular target: T5, GST-Aq-NF-kB (Amphimedon queenslandica, UniProt A9Y5G7 2-389)
T5 sequence: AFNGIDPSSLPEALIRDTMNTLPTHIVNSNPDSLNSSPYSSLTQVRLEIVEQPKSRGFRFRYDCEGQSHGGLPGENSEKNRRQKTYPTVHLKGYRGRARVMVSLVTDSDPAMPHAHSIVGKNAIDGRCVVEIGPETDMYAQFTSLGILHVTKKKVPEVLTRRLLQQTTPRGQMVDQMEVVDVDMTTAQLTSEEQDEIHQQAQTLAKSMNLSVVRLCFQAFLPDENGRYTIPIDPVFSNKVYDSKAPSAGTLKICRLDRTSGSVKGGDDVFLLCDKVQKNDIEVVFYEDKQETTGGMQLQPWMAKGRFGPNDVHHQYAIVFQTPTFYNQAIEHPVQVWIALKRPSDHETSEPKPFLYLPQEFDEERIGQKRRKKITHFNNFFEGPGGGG

Sequence | binding signal [1] [z-score] | binding signal [2] [z-score] | binding signal [3] [z-score] | binding signal [4] [z-score] | binding signal [5] [z-score]
CCGATTAACATCACAGGGAATTCTGATGTTAATCGGGTCTTGATTCGCTTGACGCTGCTG | 4.57 | 5.56 | 3.45 | 3.71 | 4.62
CCGATTAACATCAAGTATTCCCATGATGTTAATCGGGTCTTGATTCGCTTGACGCTGCTG | 2.44 | 2.26 | 3.57 | 2 | 1.85
CCGATTAACATCAGGGGATCCCATGATGTTAATCGGGTCTTGATTCGCTTGACGCTGCTG | 7.15 | 5.1 | 2.81 | 10 | 4.95
CCGATTAACATCACATTGTCCCCTGATGTTAATCGGGTCTTGATTCGCTTGACGCTGCTG | 4.03 | 4.18 | 4.12 | 1.73 | 3.26
CCGATTAACATCAGAATTGCCCCTGATGTTAATCGGGTCTTGATTCGCTTGACGCTGCTG | 2.58 | 3.54 | 1.95 | 1.75 | 3.86
CCGATTAACATCAAGAGACCCCCTGATGTTAATCGGGTCTTGATTCGCTTGACGCTGCTG | 5.03 | 2.88 | 2.08 | 3.99 | 3.76
CCGATTAACATCACGTAAACCCCTGATGTTAATCGGGTCTTGATTCGCTTGACGCTGCTG | 3.55 | 2.68 | 1.08 | 6.43 | 3.41
CCGATTAACATCAGGGAGTTACCTGATGTTAATCGGGTCTTGATTCGCTTGACGCTGCTG | 4.03 | 5.22 | 2.38 | 7.17 | 7.22
CCGATTAACATCAGGGGGATGGATGATGTTAATCGGGTCTTGATTCGCTTGACGCTGCTG | 3.8 | 3.13 | 3.52 | 2.24 | 3.5
CCGATTAACATCAAGGGATTCCCTGATGTTAATCGGGTCTTGATTCGCTTGACGCTGCTG | 6.28 | 5.98 | 2.7 | 9.45 | 6.56
CCGATTAACATCAGAAATCCCACTGATGTTAATCGGGTCTTGATTCGCTTGACGCTGCTG | 2.54 | 2.54 | 1.65 | 5.45 | 2.41
CCGATTAACATCAACGTATTCCCTGATGTTAATCGGGTCTTGATTCGCTTGACGCTGCTG | 3.17 | 2.78 | 2.86 | 1.41 | 1.85
CCGATTAACATCAGGGGGATAGATGATGTTAATCGGGTCTTGATTCGCTTGACGCTGCTG | 4.85 | 3.25 | 5.41 | 2.03 | 3.47
CCGATTAACATCAGGGAATTAACTGATGTTAATCGGGTCTTGATTCGCTTGACGCTGCTG | 2.83 | 4.33 | 2.63 | 4.07 | 5.19
CCGATTAACATCACTGGGAATTCTGATGTTAATCGGGTCTTGATTCGCTTGACGCTGCTG | 3.23 | 3.49 | 3.79 | 3.32 | 2.67
CCGATTAACATCAATTTCCCGCCTGATGTTAATCGGGTCTTGATTCGCTTGACGCTGCTG | 2.79 | 3.63 | 3.64 | 1.31 | 2.64
CCGATTAACATCAAATCACCCCCTGATGTTAATCGGGTCTTGATTCGCTTGACGCTGCTG | 4.73 | 4.59 | 6.61 | 4.37 | 5.32
CCGATTAACATCAAAAATCCCATTGATGTTAATCGGGTCTTGATTCGCTTGACGCTGCTG | 3.2 | 3.67 | 1.08 | 7.97 | 3.96
CCGATTAACATCAGGCATTCCCATGATGTTAATCGGGTCTTGATTCGCTTGACGCTGCTG | 1.57 | 2 | 1.54 | 3.64 | 2.75
CCGATTAACATCAGAAGTTTCCCTGATGTTAATCGGGTCTTGATTCGCTTGACGCTGCTG | 4.01 | 5.91 | 5.14 | 3.08 | 6.09
CCGATTAACATCAGGGAACTTTATGATGTTAATCGGGTCTTGATTCGCTTGACGCTGCTG | 4.27 | 4.23 | 2.81 | 4.83 | 5.17
CCGATTAACATCAGGATCTCCCCTGATGTTAATCGGGTCTTGATTCGCTTGACGCTGCTG | 7.91 | 5.49 | 4.26 | 5.64 | 6.38
CCGATTAACATCAGGGGGTGAAATGATGTTAATCGGGTCTTGATTCGCTTGACGCTGCTG | 3.26 | 3.42 | 6.99 | 3.46 | 3.93
CCGATTAACATCAGGATCTTCCCTGATGTTAATCGGGTCTTGATTCGCTTGACGCTGCTG | 3.64 | 3.68 | 1.18 | 1.53 | 5.89
CCGATTAACATCAAATTTTCCCATGATGTTAATCGGGTCTTGATTCGCTTGACGCTGCTG | 3.65 | 5.18 | 5.19 | 1.94 | 4.45
CCGATTAACATCACCCCTCCCCGTGATGTTAATCGGGTCTTGATTCGCTTGACGCTGCTG | 5.01 | 3.48 | 4.15 | 3.47 | 3.26
CCGATTAACATCAAAGAAATCCCTGATGTTAATCGGGTCTTGATTCGCTTGACGCTGCTG | 4.82 | 4.34 | 1.36 | 6.17 | 4.61
